# Target: DOCK1
# Experiment: pooled miR-30 sensor sort-seq; sequence = guide strand
# Details: shRNA
# Further: reference of the scale not given here.
row,Sequence,sensor-assay potency score (higher = more potent)
1,TATCTTGTGTTGACCAAGGTTG,-0.193
2,TTCGTAACGTGTAACCTCGGTA,-0.19
3,TTAACAGTCTCAAACCAGCGTG,-0.984
4,TTACAATCTGCTCTGACACTGG,0.172
5,TACATCATCACTACACAGCTTC,0.384
6,TAACACTTTGTACTGTTCGTCT,-0.198
7,TTATACATCATCACTACACAGC,-0.419

# Target: DOK4
# Experiment: as above
# Details: shRNA
row,Sequence,sensor-assay potency score (higher = more potent)
1,TAGCAGGATGAATCTGTTGAGG,-1.03
2,ATAGTGTCTTGTACCACTCCTC,-0.442
3,TCTAGCTCTGAGTCGCAGGTGA,-0.0163
4,TTCTCCCAGACTGATGTCGTTG,-1.27
5,TAGTGTCTTGTACCACTCCTCT,-0.903
6,TTTAGCAGGATGAATCTGTTGA,0.432
7,TTGAGGAGGTCTGTTTCCGAGC,-1.09
8,TAGCTCTGAGTCGCAGGTGAAG,-1.6
9,TTCCCCAGCATCACACATCCGG,-0.865
10,TCTGAGTCGCAGGTGAAGGTAC,-0.935
11,TTGCTGATCTCAGTCACCTTGG,-0.109
12,TTCTTCTCCATTTCCAGCAGGA,0.267

# Target: DPEP3
# Experiment: as above
# Details: shRNA
row,Sequence,sensor-assay potency score (higher = more potent)
1,AAATTGTCACACACAGCTCTGG,-0.275
2,ATTCTTGTAACGCTGTCTCAGG,-0.648
3,AAGCACATTCTTGTAACGCTGT,0.352
4,TTCCACTTGTCTGAAGACCCGC,-0.394
5,ATGTGGTGTCTGAACTTGGTGG,-0.807
6,TGAACTTGGTGGAACTCTCTGC,0.129
7,TTGGTGGAACTCTCTGCCCATG,-1.6
8,TGAAGCTCTTCCTCGCTCCAGC,-0.659
9,TTGTCTGAAGACCCGCAGCAGG,-1.57
10,TTTGAGAGCTGTTCAGACCTTC,0.484
11,TACATGTGGTGTCTGAACTTGG,-0.261
12,TCAACAAATTGTCACACACAGC,-1.21
13,ATTTCGCAGGTTAACATCCTGA,-0.609

# Target: DPM2
# Experiment: as above
# Details: shRNA
row,Sequence,sensor-assay potency score (higher = more potent)
1,TTCAGCATCACATAGGAGATGA,-0.473
2,TTGGTCTTCAGCATCACATAGG,-0.278
3,TGAACAGTCCCACAAACAGGAG,-1.56
4,TTGTGGATGACATGCTGACTGT,-1.33
5,TCCCACAAACAGGAGCAGCAGG,-1.71
6,TCTTGGTCTTCAGCATCACATA,-1.79
7,ATGAACAGTCCCACAAACAGGA,-0.342
8,TAGTAGGTGAAGATGATCAGGC,0.327

# From the OligoGym collection
